Measured values as given in PubChem BioAssay (Tox21).
Several values for one entry are separate records, joined by “and”; a condition that tells them apart may be missing. Equal entries are not always repeated. Results filed as inconclusive are left out. A call without a number means that no potency is given here. Where a structure was tested more than once in an assay, its records may differ in their call. Activity calls are given as the source filed them. The call rests on the fitted dose curve.

Assays:
[1] = biological target: Acetylcholinesterase (Homo sapiens) (UniProt P22303); assay: Acetylcholinesterase (AChE) small molecule antagonists: colormetric cell-based qHTS assay (AID 1347395); further: nearly all actives have a fitted effect of over 30% in size; further: potency means the concentration at half of the fitted maximal effect
Acetylcholinesterase (Homo sapiens), sequence (P22303 whole entry, looked up): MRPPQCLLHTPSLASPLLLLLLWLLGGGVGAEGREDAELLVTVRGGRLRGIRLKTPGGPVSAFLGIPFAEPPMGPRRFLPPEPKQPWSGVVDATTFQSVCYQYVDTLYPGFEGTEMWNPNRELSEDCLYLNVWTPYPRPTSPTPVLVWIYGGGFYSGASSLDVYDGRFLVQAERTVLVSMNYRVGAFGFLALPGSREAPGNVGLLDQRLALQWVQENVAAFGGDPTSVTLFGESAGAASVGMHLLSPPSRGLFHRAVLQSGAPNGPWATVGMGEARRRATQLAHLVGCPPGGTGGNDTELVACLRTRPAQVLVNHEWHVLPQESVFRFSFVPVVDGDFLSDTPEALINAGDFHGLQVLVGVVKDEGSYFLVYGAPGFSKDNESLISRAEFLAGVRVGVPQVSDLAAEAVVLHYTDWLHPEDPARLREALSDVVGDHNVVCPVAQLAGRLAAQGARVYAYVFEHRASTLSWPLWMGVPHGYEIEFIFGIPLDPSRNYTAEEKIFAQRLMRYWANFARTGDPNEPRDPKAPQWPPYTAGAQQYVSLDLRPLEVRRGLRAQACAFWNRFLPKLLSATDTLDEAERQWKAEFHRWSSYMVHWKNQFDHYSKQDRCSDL
In short: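 Neuroblastoma line SH-SY5Y supplied the enzyme; cells were preincubated with compound for 30 min at 37 C and 5% CO2. Acetylthiocholine with DTNB was then added for 90 min at 37 C, and thiocholine was measured by colour.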

[2] = biological target: Acetylcholinesterase (Homo sapiens) (UniProt P22303); assay: Acetylcholinesterase (AChE) small molecule antagonists: enzyme-based qHTS assay (AID 1347397); conditions: Potency: AChE enzyme activity inhibition; outcome: AChE enzyme activity inhibition; further: nearly all actives have a fitted effect of over 55% in size; further: potency means the concentration at half of the fitted maximal effect
In short: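 First, recombinant human AChE (50 mU/mL as dispensed) received test compound or DMSO. Second, plates stood 30 min at room temperature. Third, DTNB and acetylthiocholine were added, followed by 10 min at room temperature and colorimetric detection.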

[3] = biological target: Acetylcholinesterase (Homo sapiens) (UniProt P22303); assay: Acetylcholinesterase (AChE) small molecule antagonists: enzyme-based qHTS assay with human liver microsomes (AID 1347399); conditions: Potency: qHTS inhibition; outcome: qHTS inhibition; further: nearly all actives have a fitted effect of over 60% in size
In short: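 Recombinant human AChE (50 mU/mL in the enzyme mix) and human liver microsomes (0.25 mg/mL final) were preincubated with compound and NADPH (0.25 mg/mL final) for 30 min at 37 C. Acetylthiocholine/DTNB was then added; thiocholine was read colorimetrically after 10 min at room temperature.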

[4] = biological target: Acetylcholinesterase (Homo sapiens) (UniProt P22303); assay: Acetylcholinesterase (AChE) small molecule antagonists: fluorescence cell-based qHTS assay (AID 1347398); conditions: Potency: AChE activity; outcome: AChE activity; further: nearly all actives have a fitted effect of over 50% in size; further: potency means the concentration at half of the fitted maximal effect
In short: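 Homogeneous quantitative HTS format. SH-SY5Y cells seeded at 2,000 per well settle overnight at 37 C. Compound pretreatment runs 30 min (37 C, 5% CO2); substrate/probe mix then reacts 40 min at RT before reading 490/520 nm.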

Structure (SMILES): CCn1nc(C)c2c1C(=O)NCC(c1ccc(O)cc1)=N2
- Potency [1]: inactive
- Potency [2]: inactive
- Potency [3]: inactive

Structure (SMILES): O=C(O)c1cccc(Oc2ccccc2)c1
- Potency [1]: inactive
- Potency [4]: inactive

Structure (SMILES): CCOC(=O)c1ccc(C)cc1
- Potency [1]: inactive
- Potency [2]: inactive
- Potency [3]: inactive

Structure (SMILES): O=C1OC(c2ccc(O)cc2)(c2ccc(O)cc2)c2ccccc21
- Potency [1]: 35.6 µM (active) and 24.5 µM (active)
- Potency [2]: inactive
- Potency [3]: inactive

Structure (SMILES): CS(=O)(=O)CCNCc1ccc(-c2ccc3ncnc(Nc4ccc(OCc5cccc(F)c5)c(Cl)c4)c3c2)o1
- Potency [1]: inactive
- Potency [2]: inactive
- Potency [3]: inactive

Structure (SMILES): CCn1cc(C(=O)O)c(=O)c2cnc(N3CCNCC3)nc21
- Potency [1]: inactive
- Potency [2]: inactive
- Potency [3]: inactive

Structure (SMILES): CCCCCCCCC1CO1 (configuration not stated)
- Potency [1]: inactive
- Potency [2]: inactive
- Potency [3]: inactive

Structure (SMILES): CCC(=O)CC(C)CC (configuration not stated)
- activity, negative = inhibition [1]: -0.199% [at 0.435 µM] (inactive)
- activity change, negative = inhibition [2]: 1.36% [at 0.435 µM] (inactive)
- activity change, negative = inhibition [3]: 0% [at 0.435 µM] (inactive)

Structure (SMILES): CC(C)NCC(O)c1cc(O)cc(O)c1 (configuration not stated)
- Potency [1]: inactive
- Potency [2]: inactive
- Potency [3]: inactive

Structure (SMILES): COCC(C)OC(C)=O (configuration not stated)
- Potency [1]: inactive
- Potency [2]: inactive
- Potency [3]: inactive

Structure (SMILES): COc1cc(C)ccc1O
- Potency [1]: inactive
- Potency [2]: inactive
- Potency [3]: inactive

Structure (SMILES): CCCCCCC(C)OC(=O)COc1nc(F)c(Cl)c(N)c1Cl (configuration not stated)
- Potency [1]: inactive
- Potency [2]: inactive
- Potency [3]: inactive

Structure (SMILES): C/C=C\C/C=C/CCCCCCCCOC(C)=O
- Potency [1]: inactive
- Potency [2]: inactive
- Potency [3]: inactive

Structure (SMILES): CCCCCCCCCCCCCCCCCC(=O)OCC(CC)CCCC (configuration not stated)
- Potency [1]: inactive
- Potency [2]: inactive
- Potency [3]: inactive

Structure (SMILES): CCCCCCCOC(=O)c1ccc(O)cc1
- Potency [1]: inactive
- Potency [2]: inactive
- Potency [3]: inactive

Structure (SMILES): C/C=C/C(=O)OCC(C)C
- Potency [1]: inactive
- Potency [2]: inactive
- Potency [3]: inactive

Structure (SMILES): O=C(/C=C/C=C/c1ccc2c(c1)OCO2)N1CCCCC1
- Potency [1]: inactive
- Potency [2]: inactive
- Potency [3]: inactive

Structure (SMILES): CC(=O)O[C@]1(C(C)=O)CC[C@H]2[C@@H]3C[C@H](C)C4=CC(=O)CC[C@]4(C)[C@H]3CC[C@@]21C
- Potency [1]: inactive
- Potency [2]: inactive
- Potency [3]: inactive

Structure (SMILES): Cc1ccc2ccccc2n1
- Potency [1]: inactive
- Potency [2]: inactive
- Potency [3]: inactive

Structure (SMILES): COC(C)(C)OC
- Potency [1]: inactive
- Potency [2]: inactive
- Potency [3]: inactive

Structure (SMILES): NCCc1ccc(O)c(O)c1
- outcome [1]: inactive
- outcome [2]: inactive
- outcome [3]: inactive

Structure (SMILES): O=C(Cl)c1c(Cl)cccc1Cl
- Potency [1]: 64 µM (active)
- Potency [2]: inactive
- Potency [3]: inactive

Structure (SMILES): C=C(C)C(=O)OCCOC1CC2CC1C1C=CCC21 (configuration not stated)
- Potency [1]: inactive
- Potency [2]: inactive
- Potency [3]: inactive

Structure (SMILES): CC[C@H](C)C(=O)O[C@H]1C[C@H](O)C=C2C=C[C@H](C)[C@H](CC[C@@H](O)C[C@@H](O)CC(=O)O)[C@H]21
- Potency [1]: inactive
- Potency [2]: inactive
- Potency [3]: inactive

Structure (SMILES): Cc1ccc(C(=O)Nc2ccc(S(=O)(=O)O)c3cc(S(=O)(=O)O)cc(S(=O)(=O)O)c23)cc1NC(=O)c1cccc(NC(=O)Nc2cccc(C(=O)Nc3cc(C(=O)Nc4ccc(S(=O)(=O)O)c5cc(S(=O)(=O)O)cc(S(=O)(=O)O)c45)ccc3C)c2)c1
- Potency [1]: inactive
- Potency [2]: inactive
- Potency [3]: inactive

Structure (SMILES): C#Cc1cccc(Nc2ncnc3cc(OCCOC)c(OCCOC)cc23)c1
- Potency [1]: inactive
- Potency [2]: inactive
- Potency [3]: inactive

Structure (SMILES): CC(C)(C)c1ccc(O)c(O)c1
- Potency [1]: inactive
- Potency [2]: inactive
- Potency [3]: inactive

Structure (SMILES): CC(C)[N+](C)(CCOC(=O)C1c2ccccc2Oc2ccccc21)C(C)C
- Potency [1]: inactive
- Potency [2]: inactive
- Potency [3]: inactive

Structure (SMILES): CC1CCCC(=O)C1=O (configuration not stated)
- Potency [1]: inactive
- Potency [2]: inactive
- Potency [3]: inactive

Structure (SMILES): CC1=CC[C@H]2C[C@@H]1C2(C)C
- Potency [1]: inactive
- Potency [2]: 63.9 µM (active) and inactive
- Potency [3]: inactive

Structure (SMILES): CC(=O)CCc1ccc(OC(C)=O)cc1
- Potency [1]: inactive
- Potency [2]: inactive
- Potency [3]: inactive

Structure (SMILES): CCOc1ccc2c(c1)C(C)=CC(C)(C)N2
- Potency [1]: inactive
- Potency [2]: inactive
- Potency [3]: inactive

Structure (SMILES): CC1=NN(c2ccc(S(=O)(=O)O)cc2)C(=O)C1
- Potency [1]: inactive
- Potency [2]: inactive
- Potency [3]: inactive

Structure (SMILES): CC(=O)CC(=O)c1ccccc1
- Potency [1]: inactive
- Potency [2]: inactive
- Potency [3]: inactive

Structure (SMILES): O=C(O)c1cc(O)c2c(c1)C(=O)c1cccc(O)c1C2=O
- Potency [1]: inactive
- Potency [2]: inactive
- Potency [3]: inactive

Structure (SMILES): CCC(C)(O)CCC=C(C)C (configuration not stated)
- Potency [1]: inactive
- Potency [2]: inactive
- Potency [3]: inactive

Structure (SMILES): CC(=O)/C=C/c1ccco1
- Potency [1]: inactive
- Potency [2]: inactive
- Potency [3]: inactive

Structure (SMILES): CCCc1ccccc1O
- Potency [1]: inactive
- Potency [4]: inactive

Structure (SMILES): CN(C)CCCCl
- Potency [1]: inactive
- Potency [4]: inactive
- Potency [3]: inactive

Structure (SMILES): CCc1nn(C2CCCCC2)c2cc(C3(C#N)CCC(C(=O)O)CC3)ccc12 (configuration not stated)
- Potency [1]: inactive
- Potency [4]: inactive
- Potency [3]: inactive

Structure (SMILES): C=CCCCCCCCCC=O
- Potency [1]: inactive
- Potency [4]: inactive
- Potency [3]: inactive

Structure (SMILES): CCCCCC(=O)OCC
- Potency [1]: inactive
- Potency [4]: inactive
- Potency [3]: inactive

Structure (SMILES): CC(=O)C1(C)CC2=C(CCCC2(C)C)CC1C (configuration not stated)
- Potency [1]: inactive
- Potency [4]: inactive
- Potency [3]: inactive

Structure (SMILES): COc1cc(NS(=O)(=O)c2ccc(N)cc2)nc(OC)n1
- Potency [1]: inactive
- Potency [4]: inactive
- Potency [3]: inactive

Structure (SMILES): COc1ccc(N)c(OC)c1
- Potency [1]: inactive
- Potency [4]: inactive
- Potency [3]: inactive

Structure (SMILES): CCC(C)c1cc([N+](=O)[O-])cc([N+](=O)[O-])c1OC(=O)OC(C)C (configuration not stated)
- Potency [1]: inactive
- Potency [4]: inactive
- Potency [3]: inactive

Structure (SMILES): Nc1ccn([C@H]2CC[C@@H](CO)O2)c(=O)n1
- Potency [1]: inactive
- Potency [4]: inactive
- Potency [3]: inactive

Structure (SMILES): CC(C)COC(=O)c1ccccc1
- Potency [1]: inactive
- Potency [4]: inactive
- Potency [3]: inactive

Structure (SMILES): CC(C)CCCCCCc1ccc(OCCOCCO)cc1
- Potency [1]: inactive
- Potency [4]: inactive
- Potency [3]: inactive

Structure (SMILES): C=C(C)C(=O)OCCOP(=O)(O)OCCOC(=O)C(=C)C
- Potency [1]: inactive
- Potency [4]: inactive
- Potency [3]: inactive

Structure (SMILES): O=C1c2ccccc2C(=O)C1c1ccc2ccccc2n1
- Potency [1]: inactive
- Potency [4]: inactive
- Potency [3]: inactive

Structure (SMILES): CCCCN(CCN(CCCC)C(=O)N1CCOCC1)C(=O)N1CCOCC1
- Potency [1]: inactive
- Potency [4]: inactive
- Potency [3]: inactive

Structure (SMILES): Cc1ccc([N+](=O)[O-])cc1S(=O)(=O)O
- Potency [1]: inactive
- Potency [4]: inactive
- Potency [3]: inactive

Structure (SMILES): CO[Si](CCCNCCNCCN)(OC)OC
- Potency [1]: inactive
- Potency [4]: inactive
- Potency [3]: inactive

Structure (SMILES): NC(=NCCCCCCN=C(N)/N=C(\N)Nc1ccc(Cl)cc1)/N=C(\N)Nc1ccc(Cl)cc1
- Potency [1]: 56.1 µM (active) and 62.9 µM (active) and inactive
- Potency [4]: 11.1 µM (active) and 17.7 µM (active) and 16.2 µM (active)
- Potency [3]: inactive

Structure (SMILES): Nc1ccc(S(=O)(=O)Nc2ccccn2)cc1
- Potency [1]: inactive
- Potency [4]: inactive
- Potency [3]: inactive

Structure (SMILES): CCCCCCCCSCCO
- Potency [1]: inactive
- Potency [4]: inactive
- Potency [3]: inactive

Structure (SMILES): CCOC(=O)N1CCC(=C2c3ccc(Cl)cc3CCc3cccnc32)CC1
- Potency [1]: inactive
- Potency [4]: inactive

Structure (SMILES): CCN(CC)c1ccc(C(=O)c2ccccc2C(=O)O)c(O)c1
- Potency [1]: inactive
- Potency [4]: inactive
- Potency [3]: inactive

Structure (SMILES): CCCCCC(CO)CCC (configuration not stated)
- Potency [1]: inactive
- Potency [4]: inactive
- Potency [3]: inactive
